# Screening data (PubChem)
# JMJD2E inh – JMJD2E (human) inhibition. B2RXH2. JMJD2E catalytic domain, FDH-coupled NADH fluorescence (FDH is formaldehyde dehydrogenase). Potency, µM (series often up to 57.1 µM), without a hit: at the top dose activity change, negative = inhibition, actives largely listed as inhibitors. 230,000 tested, 1.6% active. AID 2147;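 further: potency means the concentration at half of the fitted maximal effect; 0% = wells with enzyme and -100% = buffer wells without enzyme; nearly all actives have a fitted effect of over 50% in size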
# Target sequence (B2RXH2 1-337 limits assumed): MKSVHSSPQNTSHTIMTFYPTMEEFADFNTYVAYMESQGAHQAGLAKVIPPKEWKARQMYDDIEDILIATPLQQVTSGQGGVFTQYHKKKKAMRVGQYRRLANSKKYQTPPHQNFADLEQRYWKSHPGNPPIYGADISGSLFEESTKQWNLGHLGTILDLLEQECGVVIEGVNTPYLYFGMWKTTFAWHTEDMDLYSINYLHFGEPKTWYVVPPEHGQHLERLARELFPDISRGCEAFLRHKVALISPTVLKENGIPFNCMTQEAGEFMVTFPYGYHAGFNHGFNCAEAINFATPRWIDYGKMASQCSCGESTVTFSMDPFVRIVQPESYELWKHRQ
# PNC inhibitor – blocks assembly of the perinucleolar compartment; PC3M PTB-GFP, PNC prevalence imaging, 16 h; active compounds read low; activity change (PNC), negative = inhibition, % at 10 µM; 140,000 tested, 3.1% active;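 active means readout at or below -70, meaning at least 70% loss of cells showing the perinucleolar compartment, a nuclear body marking cancer cells; inconclusive means readout between -30 and a set limit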;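 further: plate controls were DMSO wells for no effect and camptothecin positive control wells for full effect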
#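 Compounds are pinned in duplicate onto adhered PC3M cells stably expressing GFP-tagged PTB and incubated 16 h at 37 C. Cells are then fixed, nuclei stained with Hoechst, and PNC-positive cells counted.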
# ALDH1A1 block – blocks purified human ALDH1A1 activity; P00352; Purified ALDH1A1, NADH fluorescence, propionaldehyde substrate; Potency, µM (titrated, usually from 75.3 µM), for inactives: top-dose activity, negative = inhibition, hits mostly inhibitors; 220,000 tested, 7.3% active;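 further: potency means the concentration at half of the fitted maximal effect; plate controls were no enzyme wells and a reference inhibitor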
# HPGD inh – inhibitors of human 15-hydroxyprostaglandin dehydrogenase (HPGD); P15428; purified HPGD, NADH fluorescence kinetic, PGE2 substrate; Potency, µM, for the others: top-dose activity change, negative = inhibition, usual class: inhibitors; 150,000 tested, 4.3% active; further: potency means the concentration at half of the fitted maximal effect
# Target sequence (P15428 whole entry, looked up): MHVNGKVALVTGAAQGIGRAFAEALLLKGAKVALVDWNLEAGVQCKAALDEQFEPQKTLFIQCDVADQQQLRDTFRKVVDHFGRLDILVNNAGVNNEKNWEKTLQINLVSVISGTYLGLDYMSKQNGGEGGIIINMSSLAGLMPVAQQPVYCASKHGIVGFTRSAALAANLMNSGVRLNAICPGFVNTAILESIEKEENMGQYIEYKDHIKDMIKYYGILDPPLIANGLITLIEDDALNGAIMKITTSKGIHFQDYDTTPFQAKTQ
#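 NADH formation kinetics: reaction with 30 uM PGE2 and 1 mM NAD+ (final), 20 nM enzyme, Tris-HCl pH 8 with Tween 20, after 15 min compound preincubation at room temperature. Fluorescence change, last versus first of five reads.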
# Active calls of the source: *; ? = inconclusive; · = no result shown; [ ] = remark or other dose. An excerpt weighted towards active compounds, which were near 11% of everything screened. Unless noted, the call rests on the fitted dose curve; in most records, active means well fitted inhibition curve with a large enough effect (not every such curve was filed as active); inconclusive means small, poorly fitted or top-dose-only effect, or another doubt; inactive means no such curve, though single readings can be large or run the other way. Unless noted, on the % scale 0 is the no-effect control and ±100 the full control effect.
SMILES,JMJD2E inh,PNC inhibitor,ALDH1A1 block,HPGD inh
Cl/C(=C\n1cncn1)c1ccc(Cl)cc1Cl,-23%,·,?,14µM*
COCC(C)NC(=O)c1cccc([N+](=O)[O-])c1 (configuration not stated),4%,·,-9%,·
Cc1ccc(NC(=O)C2CC(=O)Nc3ncnn32)c(C)c1 (configuration not stated),4%,·,·,·
Cc1csc2ncc(C(=O)Nc3ccc4c(c3)OCCO4)c(=O)n12,0%,35,8.9µM*,99%
O=C(OC(C(=O)Nc1cccc(C(F)(F)F)c1)c1ccccc1)C1CCCCC1 (configuration not stated),-7%,-23,14µM*,-23%
Cc1ccc(N(CC(=O)Nc2cccc(C)c2)S(=O)(=O)c2cccc3nonc23)cc1,-5%,?,7.1µM*,·
CC(=O)Nc1ccc2c(c1)/C(=C/c1ccc([N+](C)(C)C)cc1)c1ccccc1-2,·,·,-2%[13.5 µM],-1%
O=C(C1CCC(CNc2c(N3CCCCC3)c(=O)c2=O)CC1)N1CCc2ccccc2C1 (configuration not stated),-1%,-27,-2%,0.56µM*
Cc1nonc1NC(=O)CSc1nnc(-c2ccoc2C)n1-c1cccc(Cl)c1,5%,?,10µM*,-9%
COc1cc(/C=C2\SC(=S)N(Nc3ccccc3)C2=O)cc(OC)c1OC,-2%,-3,7.1µM*,-17%
Cc1nc(-c2ccccn2)sc1C(=O)Nc1ccc(F)cc1,-21%,76,-2%,-20%
Cc1ccc2nc(SCC(=O)Nc3cc(C)on3)[nH]c2c1,7%,-29,14%,-7%
CN(C)S(=O)(=O)c1ccc(NC(=S)NC(=O)c2ccc(Br)o2)cc1,0%,·,13µM*,·
CC(=O)Oc1oc(-c2ccccc2)nc1/C=N/c1ccccn1,-1%,13,?,22µM*
COc1ccc(S(=O)(=O)N2CCC(C(=O)N3CCCC3)CC2)cc1Cl,-1%,21,-2%,-9%
Cn1cccc1/C=N/NC(=O)c1ccn[nH]1,-12%,-119*,3%,-5%
Cc1[nH]c2ccccc2c1CC(=O)O,?,-8,?,5%
C/C(N)=C(/C#N)C(=O)CSc1nnc(Nc2ccccc2)s1,-1%,·,1%,·
COC(=O)c1cc(=O)[nH]c(SCc2cccc(C)c2)n1,-8%,78,-2%,-24%
CC(=O)c1ccc2c(c1)C1C=CCC1C(c1ccncc1)N2 (configuration not stated),?,-23,20µM*,-6%
COc1ccc(-c2cc(C(=O)N3CCc4ccccc4C3)no2)cc1OC,-9%,43,?,11µM*
Cn1cccc1C(=O)N1CCC[C@@]2(CCN(C(c3ccccc3)c3ccccc3)C2)C1,·,·,-6%,-3%
O=C(c1cccc(F)c1F)N1CCCC1,-4%,104,-3%,28µM*
O=c1c(OC2OC(CO)C(O)C(O)C2OC2OC(CO)C(O)C(O)C2OC2OC(CO)C(O)C(O)C2O)c(-c2ccc(O)c(O)c2)oc2cc(O)cc(O)c12 (configuration not stated),14µM*,·,·,·
COc1ccc(C(=O)C2CCCN(Cc3ccc4nonc4c3)C2)c(OC)c1 (configuration not stated),-3%,·,?,·
SMILES,JMJD2E inh,PNC inhibitor,ALDH1A1 block,HPGD inh
Cc1ccc2[nH]c(=O)c(C(c3nnnn3CC3CCCO3)N3CCCc4ccccc43)cc2c1 (configuration not stated),-12%,?,13µM*,-9%
O=[N+]([O-])c1ccc(/C=N/NS(=O)(=O)c2ccc(Cl)cc2)o1,?,82,7.9µM*,28µM*
C/C(N)=C(/C#N)C(=O)CSc1nnc(Nc2ccccc2C)s1,6%,17,?,28µM*
COC(=O)C(C)Sc1n[nH]c(=S)s1 (configuration not stated),?,-17,20µM*,25µM*
Cc1ccc(S(=O)(=O)/N=C(\Nc2cccc(C)c2)Nc2nc(C)cc(C)n2)cc1,-5%,-7,0.4µM*,-14%
CCOc1ccc(NC(=O)CN2CCN(CC(=O)Nc3ccc(F)c(F)c3)CC2)cc1,-7%,?,4µM*,-6%
CCn1nnnc1SCC(=O)NCc1ccc2c(c1)OCO2,2%,3,-9%,-11%
Cc1cc(C(=O)COC(=O)c2ccc(Br)o2)c(C)n1Cc1ccco1,-4%,·,?,·
CCOC(=O)c1sc(NC(=O)CSc2nnc(Cc3ccccc3)o2)c(C#N)c1C,-10%,-14,0.56µM*,2µM*
CC(=O)Nc1cccc(C)c1,·,·,-5%,-9%
Cc1cccc2cc3c(nc12)SC(=NCC1CCCO1)N(Cc1ccco1)C3 (configuration not stated),2%,-27,4.5µM*,·
COc1ccc(CNc2ncncc2-c2ccc(C(=O)N(C)C)cc2)c(OC)c1,·,·,4%,·
CCCCCNC(=O)c1c[nH]c2ccc(S(=O)(=O)N3CCC4(CC3)OCCO4)cc2c1=O,-5%,-113*,-14%,?
CCCOc1ccc(N)cc1N,?,-128*,5.6µM*,-14%
COc1ccc(C2C(C(=O)N3CCCC3)c3cc(OC)c(OC)cc3C(=O)N2C)cc1 (configuration not stated),-14%,4,4%,-4%
C[C@]1(OC(=O)/C=C\c2ccccc2)C[C@@H](O)[C@@]2(O)C=CO[C@@H](O[C@H]3O[C@@H](CO)[C@@H](O)[C@@H](O)[C@@H]3O)[C@H]21,-3%[25.5 µM],·,24%[20.9 µM],-6%
COc1cccc(N2C(=O)C(Cc3c[nH]c4ccccc34)NC2=S)c1 (configuration not stated),0%,-18,-1%,-15%
O=C(Nc1ccccc1C(=O)N1CCCC1)c1ccccc1,16%,-119*,5%,-1%
CCCCCCCCCCCCCCC[C@@H](O)[C@H](CO)NC(C)=O,-11%,·,1%,-11%
C=CCc1cccc(/C=N/NC(=O)C(C)Nc2cccc(C)c2)c1O (configuration not stated),20µM*,·,-1%,·
COc1ccc(S(=O)(=O)NCCSCc2ccco2)cc1,-11%,?,2.8µM*,-16%
COc1ccc(-n2nc(C(=O)NCC(=O)NCc3ccccc3OC)c3ccccc3c2=O)c(OC)c1,?,·,1%,·
COc1cccc(C2=NOC(C(=O)N3CCc4ccccc4C3)C2)c1 (configuration not stated),-9%,?,-3%,-27%
O=C(NC(=S)NCC1CCCO1)c1ccc(Cl)cc1Cl (configuration not stated),8%,?,-9%,-5%
COc1cccc(C(=O)NC2CCN(CC(=O)NCc3ccccc3OC)CC2)c1,2%,1,-14%,-4%
SMILES,JMJD2E inh,PNC inhibitor,ALDH1A1 block,HPGD inh
O=C(NC(N1CCCCCC1)C(Cl)(Cl)Cl)c1ccccc1Cl (configuration not stated),-2%,13,11µM*,-17%
C[C@@H]1CCC2[C@@H](C)[C@@H](O)O[C@@H]3O[C@@]4(C)CC[C@@H]1[C@@]23OO4 (some centres not stated),-8%,·,?,-14%
COC(=O)C/C=C\[C@@H](C)[C@H]1C=C[C@H](O)[C@@H](CO)O1,·,·,13%[13.5 µM],·
Cc1nnsc1Sc1ccccc1C(=O)O,-15%,·,14%,·
COCCNC(=O)C(c1ccc(F)cc1)N(CCOC)C(=O)CCC(=O)Nc1nccs1 (configuration not stated),7%,-108*,7%,-1%
O=C(CSc1nc2ccccc2s1)CSc1nc2ccccc2s1,0%,-5,-5%,-14%
CC(CCc1ccccc1)NC(=O)CN1CCN(c2ccccc2)CC1 (configuration not stated),0%,·,32µM*,·
